The supplement of paper PMC3334620
The full ranking holds about 33,000 sequences; the median of “E-score (-0.5 to 0.5)” is about -0.0059, and the highest 2% start at about 0.26. Only a selection was taken, and the highest values are over-represented in it overall.

Each sequence was assayed against T1, Cin5 (UniProt P40917) (assay: PBM E-score (8-mer binding enrichment) (E-score (-0.5 to 0.5)); higher = stronger / more preferred TF binding). Settings: protein concentration: 100 nM; construct: GST-full length.
T1 sequence: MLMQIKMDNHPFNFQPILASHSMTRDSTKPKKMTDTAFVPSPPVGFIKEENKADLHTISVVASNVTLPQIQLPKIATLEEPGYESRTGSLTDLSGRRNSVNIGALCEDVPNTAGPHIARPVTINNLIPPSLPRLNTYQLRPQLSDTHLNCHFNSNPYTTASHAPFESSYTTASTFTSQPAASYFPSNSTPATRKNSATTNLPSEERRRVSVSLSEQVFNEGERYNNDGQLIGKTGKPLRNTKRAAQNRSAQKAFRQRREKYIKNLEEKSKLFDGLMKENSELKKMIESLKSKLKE
Procedure: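 Universal 'all 10-mer' protein binding microarrays (Agilent AMADID 015681) probed with GST-tagged S. cerevisiae TFs (full-length or DBD) made by in vitro transcription/translation (PURExpress), about 100-200 nM. Bound TF was detected with fluorescent anti-GST. Each ungapped 8-mer (which stands for itself and its reverse complement) is scored by the PBM enrichment score (E-score), a modified Wilcoxon-Mann-Whitney statistic from -0.5 to +0.5, computed with the Universal PBM Analysis Suite. Scale: above 0.35 generally sequence-specific binding.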

Sequence	PBM E-score
GTATTATA	0.267
TCTTAGAA	0.0741
ACAGCCAG	-0.0281
GGTATACC	-0.0512
CCTTTGTC	-0.0179
ACTAATCC	0.125
GCCTAACC	-0.12
ACATGTAG	0.278
TATATTGA	0.287
AGAAGGTG	0.0112
CCAAAATA	0.113
AAGAAAAT	0.159
CGGGTGTA	0.0316
CCCTATTA	-0.0143
CTGACCGC	-0.068
TCGTAAGA	-0.00999
GTAAAAGA	0.0603
CATACTGA	0.155
AATGGAAC	0.103
GCGCATAA	0.187
CTGACGTA	0.278
ATAATCAC	0.233

Sequence	PBM E-score
GAAGTCCA	-0.133
AAATCCAT	0.312
GCACTACC	-0.00786
ACTCCCGC	-0.0164
CTCGTAAC	0.129
CTGATCGA	-0.179
CGTAGAGC	-0.0105
GCAACATA	0.0111
AATACTAT	0.214
CCTTCTTC	-0.107
ACTACTAC	0.00444
ACTAATAC	0.26
AGGAATAG	0.0234
GCTATATA	0.153
AAAGATAC	0.186
CAATATAA	0.295
CCCTAATC	0.0683
AATTAATT	0.0929
CTTACACC	-0.0748
GGAAGTCA	0.0165
GCACCGGC	-0.178
GCATTATA	0.152

Sequence	PBM E-score
GATCTGGA	-0.125
GTGATGTA	0.172
ACTAATCT	0.128
CTTATTAA	0.299
CGGGCGTA	-0.132
ACGTTGGC	-0.143
CCTGGGAG	-0.176
AAACCTGT	0.0662
GAAGATTC	0.0827
CTTATGTC	0.219
AAGTAATA	0.247
AGCCTTAG	-0.197
AAACAATA	0.287
GATAGCAA	0.279
GCTATTAA	0.0303
ATAGAATG	0.209
AATTACCA	0.187
ATCACATG	0.00787
TAAATGTA	0.191
AACGATAG	0.0137
CTGCCCAG	-0.249
CGCTTACG	0.379

Sequence	PBM E-score
CTTTATGC	-0.0141
AACAAGAT	0.146
CCACTTAC	0.303
GCCTTACA	-0.253
GCGATCTA	0.068
CTTTAGTA	-0.00776
GCCTTTAC	-0.0984
AGGCAGTG	0.141
TATGTCAA	0.294
AATTATGA	0.257
CTACCCGA	-0.0656
ATACTGAT	0.283
ACAGCTTG	0.11
ATTGTCTA	0.273
CCCTAAGC	-0.145
GCGTAAGC	0.227
GAATTATC	0.145
GGCCTGGA	-0.317
ACATAACT	0.197
CCGAATGA	-0.0132
